A selection: hits, their analogues and other compounds. The true share with any hit is near 2.9%.
HEK293 viab – counter-screen for SNCA expression inhibitors: cell viability; HEK-293-SNCA-luc viability, GF-AFC fluorescence, 24 h; Potency, µM (top dose mostly 57.1 µM), for inactives: at the highest dose activity change, negative = cytotoxicity, usual class: cytotoxic; hit rate 0.12% among 150,000;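 further: potency means the concentration at half of the fitted maximal effect; 0% = DMSO-treated cells and -100% = medium-only wells without cells; nearly all actives have a fitted effect of over 30% in size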
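Cytotoxicity counterscreen: after 24 h compound treatment of genome-edited SNCA-luciferase HEK-293 cells, live-cell protease substrate GF-AFC read by fluorescence after 30 min; activity scaled between DMSO (0%) and medium-only (-100%), curves Hill-fitted.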
IP6K1 inh – IP6K1 kinase inhibition; Q92551; IP6K1 kinase, ADP-Glo luminescence, 2 h; hits give low values; activity change, % (series mostly up to about 58 µM); hit rate 0.81% among 140,000; in the data active means activity change below about -25%; further: on the % scale 0 is the no-effect control and ±100 the full control effect
Target sequence (Q92551 whole entry, looked up): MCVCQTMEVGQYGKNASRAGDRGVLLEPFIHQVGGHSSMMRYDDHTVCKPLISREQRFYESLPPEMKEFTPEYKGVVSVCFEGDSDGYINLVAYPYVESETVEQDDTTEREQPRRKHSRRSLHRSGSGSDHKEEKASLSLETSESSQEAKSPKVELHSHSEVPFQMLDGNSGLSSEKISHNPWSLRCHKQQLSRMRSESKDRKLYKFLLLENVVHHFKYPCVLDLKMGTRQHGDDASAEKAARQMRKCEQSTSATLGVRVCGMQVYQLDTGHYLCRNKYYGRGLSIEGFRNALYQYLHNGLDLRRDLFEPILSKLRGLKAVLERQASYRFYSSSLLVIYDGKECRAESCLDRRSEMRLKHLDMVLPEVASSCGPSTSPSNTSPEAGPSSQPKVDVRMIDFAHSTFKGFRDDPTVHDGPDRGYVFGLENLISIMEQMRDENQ
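ADP-Glo luminescence measures ADP made by human IP6K1 during a 2 h RT reaction with ATP/IP6 (mix at 1.3 mM/130 uM); top library doses 57.5 and 19.1 uM final.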
KDM5B inh – blocks human KDM5B histone demethylase activity; Q9UGL1; KDM5B demethylase, FDH-coupled NADH fluorescence (FDH is formaldehyde dehydrogenase); Potency, µM (highest dose often 57.7 µM), actives largely listed as inhibitors; hit rate 2.6% among 220,000; AID 1347165; further: potency means the concentration at half of the fitted maximal effect; 0% is about no effect; nearly all actives have a fitted effect of over 70% in size
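Here, H3K4me3 peptide (12.5 µM in substrate mix) is demethylated by KDM5BΔAP, 200 nM final, after 10 min compound exposure. Formaldehyde product is coupled through FDH (0.25 U/mL in mix) to NADH fluorescence; 30-min ΔRFU feeds dose-response curves.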
SNCA expr inhib – inhibitors of alpha-synuclein (SNCA) gene expression. Potency, µM (highest dose often 57.2 µM), for inactives: top-dose activity change, negative = inhibition, hits mostly inhibitors. hit rate 0.17% among 140,000. AID 1671194. HEK-293 SNCA-luciferase knock-in, luminescence, 24 h;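 further: potency means the concentration at half of the fitted maximal effect; plate controls were DMSO cells for no effect and cell-free wells for full effect; nearly all actives have a fitted effect of over 45% in size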
IP6K1 conf – confirmation of human IP6K1 inhibitors; shares compounds with IP6K1 inh; hit rate 13% among 1,200; AID 1645852; recombinant IP6K1 kinase, ADP-Glo luminescence, 2 h; Potency, µM (series often up to 49 µM), inactives show at the highest dose activity change, negative = inhibition, actives largely listed as inhibitors; further: potency means the concentration at half of the fitted maximal effect; on the % scale 0 is the no-effect control and ±100 the full control effect; nearly all actives have a fitted effect of over 65% in size
Starred values were filed as active, the others as inactive; i = inactive; ? = inconclusive; . = no result shown; ! = a repeat was not active; [ ] = remark or other dose. Unless noted, the call rests on the fitted dose curve; in most records, active means well fitted curve in the direction sought with a large enough effect; inconclusive means small, poorly fitted or top-dose-only effect, or another doubt; inactive means no such curve, though single readings can be large; an effect the other way counts as inactive or inconclusive.

SMILES	HEK293 viab	IP6K1 inh	KDM5B inh	SNCA expr inhib	IP6K1 conf
CCC(=O)OCCCNc1nc(-c2ccc(Cl)cc2)nc2ccccc12	-9%	-25*	?	11%	?
COc1cc(CNC(=O)c2ccc3c(c2)CCC(=O)N3)ccn1	.	.	i	.	.
CCOc1ccc(C2c3c(oc4ccccc4c3=O)C(=O)N2c2nnc(C)s2)cc1OC (centres undefined)	-3%	-37*	i[11.5 µM]	24%	-10%
Cc1ccc(-c2nc(S(=O)(=O)c3ccc(C)cc3)c(N3CCCCC3)o2)cc1	0%	-29*	?	0%	?
Cn1ncc2c(C(=O)Nc3ccccc3Cl)cc(-c3cccc(C(F)(F)F)c3)nc21	.	-2	.	.	.
CCC(=O)N1CCc2cc(Br)cc(S(=O)(=O)NCCCN(CC)Cc3ccccc3)c21	.	.	i	.	.
O=C(Cn1ccn2nc3c(c2c1=O)CCCC3)NCc1ccc(F)cc1	-4%	-6	i	1%	.
COc1cc(Cl)c(C)cc1NC(=O)CSc1ncc(S(=O)(=O)c2ccc(C(C)(C)C)cc2)c(=O)[nH]1	8%	-9	i	0%	.
O=C(Nc1ccc2nn(-c3ccc(F)cc3)nc2c1)c1cccc2c(Cl)cccc12	0%	-28*	i	47%	34%
COc1ccc(CN2Cc3[nH]nc(-c4ccnn4C)c3CC2=O)cc1	5%[87.6 µM]	22	i	-2%[87.6 µM]	.
CCc1nnc(NC(=O)c2nc(S(=O)(=O)Cc3ccc(C)cc3)ncc2Cl)s1	28µM*	-33*	?	?	-10%
Cc1cc(Nc2nc(NC(C)c3ccc(F)cc3)c(C#N)cc2F)n[nH]1 (centres undefined)	.	.	.	.	-9%
COc1ccc(C(=O)N2CCCN(c3cc(-c4ccc(OC)cc4)[nH]n3)CC2)cc1	-10%	3	i	6%	.
CC(C)(C)Cn1c(N)nc2ccc(-c3[nH]c(C(C)(C)C)nc3-c3ccc(F)cc3)nc21	?	-25*	.	27µM*	6%
COCCNC(=O)c1cc(C2CC2)nc2c1c(C1CCNCC1)nn2C	4%	-10	?	-6%	.
CC(Oc1ccccc1)C(=O)OCc1cc(=O)n2nc(C(C)C)sc2n1 (centres undefined)	0%	-30*	i	20%	-9%
CCN(CC)c1cc(CCC(=O)Nc2ccc(OC)c(OC)c2)ccn1	-1%	9	?	15%	.
CC(C)CCC1=NC2(CCN(C(=O)CCN3CCCCC3=O)CC2)C(=O)N1	-3%	-35*	i	-6%	-14%
COC[C@@H]1CN(c2cnccn2)C[C@H]1C(=O)NCc1ccccn1	-4%	9	?	-8%	.
O=C(NCCc1ccc(Cl)cc1)C1CCN(Cc2ccccc2-c2ccccc2F)CC1	.	16	.	.	.
COc1ccc(Nc2cc3c(cn2)NCCN(Cc2ccccc2)C3)cn1	-3%[87.6 µM]	-25*	?	?	-18%
CNC(=O)c1cccc(-c2cnc3[nH]cc(CC(=O)Nc4ccccc4Cl)c3c2)c1	?	-26*	i	56%[87.6 µM]	?
Cc1ccc(CN(Cc2ccco2)C(=O)c2oc3c(C)c(C)ccc3c2C)cc1	1%	-29*	?	-6%	?
Cc1cc2cc(-c3c(C)noc3C)nc(Nc3cccc(F)c3)c2o1	-19%[87.6 µM]	10	?	?	.
Cc1ccccc1CNC(=O)c1nn(C)c(=O)c2ccccc12	.	.	i	.	.
SMILES	HEK293 viab	IP6K1 inh	KDM5B inh	SNCA expr inhib	IP6K1 conf
COc1ccc(C(=O)/C=C/c2cccc(N)c2)cc1	.	.	i	.	.
COc1cc(C2CC(=O)Oc3c2c(=O)[nH]c2ccccc32)cc(OC)c1OC (centres undefined)	5%	-14	?	17%	.
Cc1ccc(S(=O)(=O)n2nc(C)c(S(=O)(=O)N3CCCCCC3)c2C)cc1C	-1%	-27*	?	25%	4%
O=C(NCc1ccc(Cl)cc1)c1ccc2nnc(-c3cccc(C(F)(F)F)c3)n2c1	-20%	6	.	?	.
COc1ccc(-c2nc3cc(C)ccn3c2NC(=O)c2ccc(C)c(C)c2)cc1	?	-14	?	23%	.
Cc1ccc(/C=C/c2onc(C)c2S(=O)(=O)N2CCC(C(=O)N(CCC(C)C)Cc3ccco3)CC2)cc1	3%	-38*	i	9%	-9%
O=C(CC1CCCC1)N1CCC(Nc2cccnc2)C1 (centres undefined)	-4%	8	?	-3%	.
Cc1ccc2c(C(=O)N3CCN(c4ccccc4)CC3)cc(NC(=O)C(C)C)cc2n1	-4%	27	?	?	.
CCc1ccccc1NC(=O)CN1C(=O)CCSc2ccc(S(=O)(=O)N3CCCC3)cc21	-3%	-31*	i	-6%	-16%
Cc1oc(-c2ccccc2F)nc1Cn1c(SCc2cccc(Cl)c2)nc2ccncc21	-22%	7	i	?	.
Cc1cc(N2CCCCC2)nc2ccccc12	4%	-10	.	.	.
Cc1ccc(CNC(=O)c2c(Nc3ccccc3C)sc(C(=O)c3ccc(F)cc3)c2N)cc1	?	-26*	?	?	1%
COc1ccnc(-c2nnc3ccc(N(C)c4ccccc4)nn23)c1	?	-39*	i	?	?
COc1ccc(C(=O)NC2CCN(Cc3cccc(-c4ccc(F)c(F)c4)c3)CC2)cc1	-13%	-7	.	?	.
O=C(Nc1ccc(Br)cc1)c1cc(S(=O)(=O)NC2CCCC2)ccc1F	-3%	-35*	i	7%	-11%
CN1CCN(c2cc(=O)c3ccnc(N4CCN(c5ccccn5)CC4)c3o2)CC1	-2%[87.6 µM]	-26*	i	-12%[87.6 µM]	-27%
COc1ccc(NC(=O)CN2CCN(Cc3ccccc3Cl)S2(=O)=O)cc1Cl	-11%	-29*	i	15%	?
CCc1cnc2c(c1SCCC(C)C)c(=O)n(C)c(=O)n2C	5%	-28*	i	0%	-18%
Nc1cccc(-c2ccc(N3CCOCC3)nn2)c1	6%	-30*	i	?	?
COC(=O)c1cc(NC(=O)CC2C(=O)OCCN2Cc2ccccc2)cc(C(=O)OC)c1 (centres undefined)	1%	-33*	i[11.5 µM]	-10%	9%
C=CCOc1c(OC)ccc2c1CN(C1CCCC1)C(=O)CCN2CC(O)COc1ccccc1 (centres undefined)	.	-4	.	.	.
CNc1nc2c(s1)C(c1ccc(Cl)cc1)CC(=O)N2 (centres undefined)	6%	-28*	32µM*	15%	16µM*

Screening data from PubChem BioAssay.
